Test [1] can be described thus: small molecules captured by biotinylated probe aFSTL3 – biochemical, small-molecule microarray, fluorescence 635/667, stem cell growth factor project, primary screen (AID 1064).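 Also: measures binding of the biotinylated anti-FSTL3 antibody to printed compounds.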 The settings on record: higher = more signal.
A short description of test [2]: binders from COS7 lysate, DM2A8 probe, primary screen, torsin A project, cell lysate, small-molecule microarray, fluorescence 635/667 (AID 1065). The settings on record: higher = more signal, COS7 lysate expressing mutant human TOR1A.
Test [3] can be described thus: small molecules captured by biotinylated probe aFGF2 – biochemical, small-molecule microarray, fluorescence 635/667, stem cell growth factor project, primary screen (AID 1067).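 Also: measures binding of biotinylated aFGF2 protein to printed compounds on slides; z-score merges feature fluorescence and signal-to-noise across triplicate slides.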 Conditions: higher = more signal.
The nature of test [4]: small molecules captured by biotinylated probe aFGF10 – biochemical, small-molecule microarray, fluorescence 635/667, stem cell growth factor project, primary screen (AID 1071).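 Also: score merges 667 nm spot intensity and signal to noise from triplicate slides.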 Conditions: higher = more signal.
Test [5] addresses Neurogenic locus notch homolog protein 2 (Homo sapiens) (UniProt Q04721). Put plainly: small molecules binding Notch2 protein – biochemical, small-molecule microarray, 635 nm fluorescence, stem cell growth factors, primary screen (AID 1073). Conditions: higher = more signal.
The target in test [6] is Pro-neuregulin-1, membrane-bound isoform (Homo sapiens) (UniProt Q02297). Put plainly: small molecules binding neuregulin-1 protein – biochemical, small-molecule microarray, fluorescence 635/667, psychiatric disease protein project, primary screen (AID 1075).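 Also: score combines 667 nm spot fluorescence with signal to noise.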 The settings on record: NRG1 binding, 635 nm fluorescence, higher = more signal.
For test [7], the system named is Neuregulin-1 EGF-like domain. Put plainly: small molecules binding NRG1 EGF domain – biochemical, small-molecule microarray, 635 nm fluorescence, primary screen (AID 1081).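 Also: binding of the protein to compounds printed on small-molecule microarray slides.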 Conditions: higher = more signal.
Test [8] in a line: FRG1 expression reporter modulators in myotubes – cell-based, C2C12 myotubes, firefly/Renilla luciferase, luminescence, FRG1 inhibition for FSHD, primary screen (AID 1084). Conditions: FRG1 promoter luciferase, higher = more signal, called active from +8 up or from −8 down.
Test [9] can be described thus: small molecules captured by biotinylated probe aFST – biochemical, small-molecule microarray, fluorescence 635/667, stem cell growth factor project, primary screen (AID 1086).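 Also: score merges 667 nm fluorescence with signal-to-noise of each printed compound spot.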 The settings on record: higher = more signal.
Test [10] can be described thus: binders of probe aHhip on microarray, primary screen, stem cell growth factor project, biochemical, small-molecule microarray, fluorescence 635/667 (AID 1087).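 Also: score merges spot fluorescence at 667nm with spot signal to noise ratio.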 The settings on record: higher = more signal.
Test [11] deals with PRMT1 (protein arginine N-methyltransferase 1). Put plainly: small molecules binding arginine methyltransferase PRMT1 – biochemical, small-molecule microarray, 635 nm fluorescence, primary screen (AID 1088).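 Also: binding of Prmt1 protein to compounds spotted on small-molecule microarray slides.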 Conditions: higher = more signal.
Test [12] in a line: growth effects on S. cerevisiae YJM789 – YJM789 clinical isolate, OD600, 24 h, basal, primary screen (AID 1089).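 Also: growth of clinical yeast isolate S. cerevisiae YJM 789 seeded 1000 cells per well; test concentration not given here.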 The settings on record: higher = more signal, called active from +8 up or from −8 down.
The nature of test [13]: S. pombe growth modifiers, basal conditions – strain 972, OD600, 24 h, no modulator, primary screen (AID 1090).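 Also: basal condition with compound alone and no growth modifier present; test concentration not given here.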 The settings on record: S. pombe 972 growth, higher = more signal, called active from +8 up or from −8 down.
The nature of test [14]: budding yeast growth modifiers under rapamycin – strain BY4716, OD600, 96 h, primary screen (AID 1091). Also: test concentration not given here. The settings on record: S. cerevisiae BY4716 + rapamycin, higher = more signal, called active from +8 up or from −8 down.
The target in test [15] is Torsin-1A-interacting protein 2 (Homo sapiens) (UniProt Q8NFQ8). Put plainly: small molecules binding lysate-expressed LULL1 – cell lysate, human LULL1 lysate, 635/667 nm fluorescence, primary screen (AID 1092).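 Also: probe is lysate of COS7 cells overexpressing human LULL1; score merges per-feature 667 nm fluorescence with signal-to-noise.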 Conditions: small-molecule microarray, hLULL1 lysate binding, 635 nm fluorescence; higher = more signal.
The nature of test [16]: optical density change of DRC41 E. coli – strain DRC41, OD650, 24 h, E. coli filamentation project, primary screen (AID 1093).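 Also: MC1000 strain lacking acrAB efflux and sulA so SOS filamentation is blocked; test concentration not given here.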 The settings on record: E. coli DRC41 growth, higher = more signal, called active from +8 up or from −8 down.
Test [17] is described as follows: probe aLefty2 binding to arrayed compounds – biochemical, biotinylated probe, 635/667 nm fluorescence, primary screen (AID 1094).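 Also: score merges spot fluorescence near 667 nm with spot signal-to-noise ratio.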 Conditions: small-molecule microarray, higher = more signal.
In test [18] the test system is Noggin (protein binding on small-molecule microarray). Put plainly: small molecules binding Noggin protein – biochemical, 635/667 nm fluorescence, primary screen (AID 1095).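 Also: score merges 667 nm feature fluorescence with signal to noise over triplicate slides.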 Conditions: 635 nm fluorescence, higher = more signal.
Test [19] concerns the target Neurogenic locus notch homolog protein 3 (Homo sapiens) (UniProt Q9UM47). Put plainly: small molecules binding NOTCH3 protein – biochemical, 635/667 nm fluorescence, primary screen (AID 1096). The settings on record: small-molecule microarray, 635 nm fluorescence, higher = more signal.
A short description of test [20]: probe aEGFR binding to arrayed compounds – biochemical, biotinylated probe, 635/667 nm fluorescence, primary screen (AID 1097).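 Also: probe is a biotinylated anti-EGFR antibody binding compounds printed on slides; score combines fluorescence near 667 nm and signal to noise of each spot.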 The settings on record: small-molecule microarray, higher = more signal.

The source made the active and inactive calls.

Sequence of Pro-neuregulin-1, membrane-bound isoform (Homo sapiens) (Q02297 whole entry, looked up, the tested form may be a part, canonical isoform): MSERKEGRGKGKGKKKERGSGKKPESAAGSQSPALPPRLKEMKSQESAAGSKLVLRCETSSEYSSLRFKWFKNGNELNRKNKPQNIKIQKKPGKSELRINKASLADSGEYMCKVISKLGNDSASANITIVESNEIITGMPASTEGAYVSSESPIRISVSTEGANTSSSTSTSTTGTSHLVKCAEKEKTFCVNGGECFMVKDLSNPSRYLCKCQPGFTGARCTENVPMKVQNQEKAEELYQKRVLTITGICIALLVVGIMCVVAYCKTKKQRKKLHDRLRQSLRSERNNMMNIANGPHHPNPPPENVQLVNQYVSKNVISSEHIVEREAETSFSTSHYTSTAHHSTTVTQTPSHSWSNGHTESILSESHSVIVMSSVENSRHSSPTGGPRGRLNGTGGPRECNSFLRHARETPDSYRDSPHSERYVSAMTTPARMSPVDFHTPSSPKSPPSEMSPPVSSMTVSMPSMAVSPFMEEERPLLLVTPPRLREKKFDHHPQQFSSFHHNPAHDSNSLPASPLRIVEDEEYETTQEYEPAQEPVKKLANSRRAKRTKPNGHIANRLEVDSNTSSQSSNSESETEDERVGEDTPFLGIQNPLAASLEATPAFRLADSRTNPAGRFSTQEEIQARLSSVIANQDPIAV
Sequence of Torsin-1A-interacting protein 2 (Homo sapiens) (Q8NFQ8 whole entry, looked up): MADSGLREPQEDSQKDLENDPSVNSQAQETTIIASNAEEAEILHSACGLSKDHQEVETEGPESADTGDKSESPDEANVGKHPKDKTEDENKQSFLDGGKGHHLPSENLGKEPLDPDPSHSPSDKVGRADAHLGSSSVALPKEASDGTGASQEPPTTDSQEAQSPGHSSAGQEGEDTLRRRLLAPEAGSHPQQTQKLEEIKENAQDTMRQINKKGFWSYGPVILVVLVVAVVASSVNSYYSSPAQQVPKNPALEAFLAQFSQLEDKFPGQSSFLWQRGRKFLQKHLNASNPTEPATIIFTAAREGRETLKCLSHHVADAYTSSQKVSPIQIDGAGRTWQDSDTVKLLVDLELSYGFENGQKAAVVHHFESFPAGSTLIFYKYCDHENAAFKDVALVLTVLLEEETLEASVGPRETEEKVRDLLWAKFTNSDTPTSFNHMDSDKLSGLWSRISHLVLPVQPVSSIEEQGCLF
Sequence of Neurogenic locus notch homolog protein 2 (Homo sapiens) (Q04721 whole entry, looked up, canonical isoform): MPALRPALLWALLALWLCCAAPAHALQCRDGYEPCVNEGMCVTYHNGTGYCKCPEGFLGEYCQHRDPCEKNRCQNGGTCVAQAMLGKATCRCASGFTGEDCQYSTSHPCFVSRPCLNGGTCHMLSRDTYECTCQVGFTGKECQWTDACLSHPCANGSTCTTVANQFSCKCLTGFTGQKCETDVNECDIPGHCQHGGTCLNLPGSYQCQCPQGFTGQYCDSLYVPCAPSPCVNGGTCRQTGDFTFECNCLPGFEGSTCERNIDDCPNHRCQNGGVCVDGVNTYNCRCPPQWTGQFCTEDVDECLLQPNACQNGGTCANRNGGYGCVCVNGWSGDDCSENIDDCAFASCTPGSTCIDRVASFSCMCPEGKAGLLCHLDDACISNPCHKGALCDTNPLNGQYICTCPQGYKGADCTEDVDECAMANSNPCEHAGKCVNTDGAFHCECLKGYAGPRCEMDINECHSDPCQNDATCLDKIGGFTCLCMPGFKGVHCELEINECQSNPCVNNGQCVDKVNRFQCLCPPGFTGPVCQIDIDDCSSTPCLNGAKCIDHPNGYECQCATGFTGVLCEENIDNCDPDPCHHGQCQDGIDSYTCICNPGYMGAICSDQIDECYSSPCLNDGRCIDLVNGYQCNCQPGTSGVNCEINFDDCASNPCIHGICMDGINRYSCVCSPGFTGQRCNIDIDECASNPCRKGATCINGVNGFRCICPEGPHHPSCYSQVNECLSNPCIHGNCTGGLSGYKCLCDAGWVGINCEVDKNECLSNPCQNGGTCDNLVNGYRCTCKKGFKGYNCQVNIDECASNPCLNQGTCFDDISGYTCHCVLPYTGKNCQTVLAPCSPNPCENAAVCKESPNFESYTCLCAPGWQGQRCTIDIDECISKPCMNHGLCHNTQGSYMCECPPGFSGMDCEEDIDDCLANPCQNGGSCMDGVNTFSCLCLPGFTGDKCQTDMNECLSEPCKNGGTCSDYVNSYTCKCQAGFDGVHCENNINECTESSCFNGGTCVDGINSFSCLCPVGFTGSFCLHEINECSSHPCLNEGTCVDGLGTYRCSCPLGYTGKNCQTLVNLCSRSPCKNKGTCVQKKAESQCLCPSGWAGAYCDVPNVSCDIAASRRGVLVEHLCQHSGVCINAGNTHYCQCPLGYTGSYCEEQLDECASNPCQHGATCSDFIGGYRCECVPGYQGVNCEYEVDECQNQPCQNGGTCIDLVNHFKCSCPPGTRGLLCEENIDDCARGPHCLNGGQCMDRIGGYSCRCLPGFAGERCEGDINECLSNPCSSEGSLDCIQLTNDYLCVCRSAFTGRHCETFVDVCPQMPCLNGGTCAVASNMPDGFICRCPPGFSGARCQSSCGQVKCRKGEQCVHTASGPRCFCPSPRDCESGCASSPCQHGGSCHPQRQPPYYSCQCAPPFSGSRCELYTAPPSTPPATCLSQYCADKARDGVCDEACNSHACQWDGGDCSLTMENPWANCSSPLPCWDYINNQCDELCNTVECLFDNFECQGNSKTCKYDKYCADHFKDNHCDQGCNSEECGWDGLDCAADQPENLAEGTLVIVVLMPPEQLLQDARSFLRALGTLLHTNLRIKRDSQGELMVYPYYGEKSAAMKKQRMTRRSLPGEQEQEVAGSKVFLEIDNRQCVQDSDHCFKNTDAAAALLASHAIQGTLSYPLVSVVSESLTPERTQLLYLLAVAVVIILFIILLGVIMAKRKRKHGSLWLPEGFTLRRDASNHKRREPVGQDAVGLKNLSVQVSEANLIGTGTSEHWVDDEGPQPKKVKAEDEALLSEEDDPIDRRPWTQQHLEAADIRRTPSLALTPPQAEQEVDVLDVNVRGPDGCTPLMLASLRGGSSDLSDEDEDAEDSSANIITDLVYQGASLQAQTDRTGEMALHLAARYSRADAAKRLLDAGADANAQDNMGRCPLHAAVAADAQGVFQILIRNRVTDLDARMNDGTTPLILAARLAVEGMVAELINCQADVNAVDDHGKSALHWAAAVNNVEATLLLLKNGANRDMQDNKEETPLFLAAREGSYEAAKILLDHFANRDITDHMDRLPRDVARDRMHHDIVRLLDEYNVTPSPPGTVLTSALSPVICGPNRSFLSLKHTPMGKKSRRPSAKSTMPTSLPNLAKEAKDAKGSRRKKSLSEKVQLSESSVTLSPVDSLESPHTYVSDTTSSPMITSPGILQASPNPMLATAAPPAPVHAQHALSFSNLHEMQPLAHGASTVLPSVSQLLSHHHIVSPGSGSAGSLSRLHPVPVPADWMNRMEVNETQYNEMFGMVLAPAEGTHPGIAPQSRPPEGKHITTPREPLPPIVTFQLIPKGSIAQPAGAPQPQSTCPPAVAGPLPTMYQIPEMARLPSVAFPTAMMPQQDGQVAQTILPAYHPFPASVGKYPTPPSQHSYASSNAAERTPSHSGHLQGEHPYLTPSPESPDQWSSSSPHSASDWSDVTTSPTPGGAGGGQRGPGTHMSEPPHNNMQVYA

Regarding `C#CCCCON=C1C[C@@H](O)[C@@H](O)[C@@H]2[C@@H]3C(=O)N(c4cccc(Oc5ccccc5)c4)C(=O)[C@@H]3CC[C@@H]12`, the composite z-score is -0.456 in [1]; -0.666 in test [2]; -0.0296 in test [3]; 0.967 in [4]; 0.88 in [5]; 1.44 in test [6]. The composite z-score in [7] is 0.598; in test [9] it was 0.319; in test [10], -0.334; in test [11], 0.678; in test [15], 2.51; in test [17], -0.0961. The composite z-score in test [18] worked out at 0.376; in [19], 1.1; in test [20] it was 0.0675. In addition, the z-score was 0.407 (inactive) in [8]; 0.71 (inactive) in test [12]; 0.329 (inactive) in [13]; -0.426 (inactive) in [14]; 0.303 (inactive) in test [16].
As for `NCCCCCNC(=O)[C@@H]1C[C@@H]2C(=O)N3CCC[C@H]3C(=O)N2[C@@H]1c1cccc(OCCO)c1`, the composite z-score turned out to be 2.37 in test [1]; 2.1 in test [2]; 0.103 in [3]; 0.349 in [4]; 0.185 in test [5]; 1.86 in test [6]. Further, the composite z-score in test [7] turned out to be 1.26; in [9] it was 1.68; in [10], 0.309; in test [11], 1.35; in [15], 1.41; in [17], 0.948. Also, the composite z-score in test [18] is 0.989; in [19], 0.613; in test [20], 0.364. The z-score in test [8] was 0.76 (inactive); in test [12], -0.486 (inactive); in [13], -0.703 (inactive); in test [14], -0.652 (inactive); in test [16], -0.104 (inactive).
As to `COc1ccc(O[C@H]2C=C[C@@H](c3ccccc3)O[C@@H]2COC(=O)CCC(C)=NO[C@@H](C)c2cc(-c3c(C)cc(C)cc3C)no2)cc1`, the composite z-score in test [1] is -0.0675; in test [2] it was -0.499; in [3] it was -0.199; in test [4], -0.522; in test [5], -1.07; in test [6], -0.524. The composite z-score in test [7] was -1.08; in test [9], -0.666; in test [10], -0.237; in [11], -0.225; in test [15], -0.687; in test [17], -0.219. In addition, the composite z-score was -0.916 in [18], -2.17 in test [19] and -0.214 in test [20]. Besides, the z-score is 0.0014 (inactive) in test [8]; -0.843 (inactive) in test [12]; 1.09 (inactive) in test [13]; -0.159 (inactive) in test [14]; -0.312 (inactive) in test [16].
Take `COC(=O)CC1OC1[C@H](C)[C@@H](OC)C(C)C` (stereo not given in full): the composite z-score in [1] is -0.243; in [2], -0.0917; in test [3] it was -0.201; in test [4], 0.123; in test [5], -0.624; in [6] it was -0.407. Besides, the composite z-score in test [7] is -0.102; in [9] it was 0.0068; in test [10] it was -0.316; in test [11], 0.12; in [15], -0.481; in [17], 0.121. Moreover, the values for the composite z-score in test [18], in test [19] and in test [20] were 0.291, -0.556 and -0.151, respectively. Further, the z-score was 1.24 (inactive) in test [8]; -0.132 (inactive) in [12]; -4.41 (inactive) in test [13]; 1.24 (inactive) in test [14]; 0.453 (inactive) in test [16].
For `COC(=O)[C@@H]1N=C(c2ccc(OCCCO)cc2)O[C@@H]1c1ccccc1N=[N+]=[N-]`, the composite z-score was 1.64 in test [1]; 0.308 in test [2]; -0.006 in [3]; -0.282 in test [4]; 0.124 in [5]; 1.79 in [6]. Also, the composite z-score in test [7] turned out to be 1.18; in test [9], 0.864; in test [10] it was 0.189; in test [11], 1.5; in test [15], 3.01; in test [17], 0.19. In addition, the composite z-score in [18] is -0.179; in test [19] it was 0.487; in [20], -0.027. For the same molecule, the z-score in [8] was 3.42 (inactive); in [12], -2.6 (inactive); in [13] it was -7.5 (inactive); in [14], -1.15 (inactive); in test [16] it was 1.2 (inactive).

The record behind these values is PubChem BioAssay.
